Potency data for 35 molecules are collected here from PubChem BioAssay (NCATS).

Molecules are shown by their SMILES. Inconclusive results are not listed. A call without a number means that no potency is given here. Activity calls are given as the source filed them. Calls follow the shape of the dose curve; as a rule, active = well fitted curve in the direction sought with a large enough effect; inconclusive = small, poorly fitted or top-dose-only effect, or another doubt; inactive = no such curve, though single readings can be large; an effect the other way counts as inactive or inconclusive.
Potency is read from the fitted curve at half-maximal effect.

The nature of the first experiment: qHTS of pediatric cancer cell lines to identify multiple opportunities for drug repurposing: Primary screen for NB-EBc1 cells (AID 1347095). As to conditions: NB-EBc1 neuroblastoma viability, CellTiter-Glo luminescence, 48 h; series mostly up to 46 µM. The method, boiled down: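 Plated cells (500-1,000 per well, growth media) were allowed to settle for 5 hours, treated with compound dilutions for 48 hours, then lysed with CellTiter-Glo for 15 min at room temperature before luminescence reading.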
Consider `CC(=O)NCCC(=O)N[C@@H](CCC(N)=O)C(=O)N[C@@H](CO)C(=O)N[C@@H](CCC(N)=O)C(=O)N[C@@H](CCC(N)=O)C(=O)N[C@H](C(=O)N[C@@H](Cc1ccccc1)C(=O)N[C@]1(C)CCCCCCC=CCCC[C@@](C)(C(=O)N[C@@H](CCC(N)=O)C(=O)N[C@@H](CC(N)=O)C(N)=O)NC(=O)[C@H](CC(C)C)NC(=O)[C@H](CC(C)C)NC(=O)[C@@H](CCCNC(=N)N)NC(=O)[C@H](Cc2c[nH]c3ccccc23)NC(=O)[C@H](CC(C)C)NC(=O)[C@H](CC(N)=O)NC1=O)[C@H](C)O`, for which the Potency entry is “inactive”.
With `CC[C@H](CC#N)OC(=O)N[C@@H](C)c1cccc(NC(=O)Nc2ccc(-c3cnco3)c(OC)c2)c1`, the Potency is 0.296 µM (active).
On the same count and under the same terms, the value for `OCCn1cc(-c2ccc3c(c2)CCC3=NO)c(-c2ccncc2)n1` was “inactive”.
With `C#C[C@]1(O)CC[C@H]2[C@H]3CCc4cc(OC)ccc4[C@H]3CC[C@@]21C`, the Potency result was “inactive”.
For the molecule `O=C(Nc1cccc(C(F)(F)F)c1)Nc1cc(S(=O)(=O)NC2CC2)ccc1-c1ccsc1`, the Potency is 23.5 µM (active).
As for `CC(C)(OCc1nn(Cc2ccccc2)c2ccccc12)C(=O)O`, the Potency is 11.8 µM (active).
In the case of `Cc1cc(C(C)Nc2ccccc2)c2nc(N3CCOCC3)cc(=O)n2c1` (stereo not given), the Potency entry is “inactive”.
Turning to `CNC(=O)c1cc(COc2nnc(Nc3ccc(Cl)cc3)c3ccoc23)ccn1`, the Potency is 23.5 µM (active).
`CN(C)c1ccc(-c2nc3ncc(Cl)c(N4CCN(CC(=O)Nc5nccs5)CC4)c3[nH]2)cc1`: the Potency was 2.35 µM (active).
On the same count and under the same terms, as for `Cc1ccc(NC(=O)Nc2cc(C(F)(F)F)ccc2F)cc1Nc1ccc2c(c1)NC(=O)C2=Cc1ccc[nH]1`, the figure is 11.8 µM (active); as for `CC[C@H](C=C[C@@H](C)[C@H]1CC[C@H]2[C@@H]3CC=C4C[C@@H](O)CC[C@]4(C)[C@@H]3CC[C@]12C)C(C)C`, “inactive”.
In the case of `Cc1cccc(Nc2nc(N[C@@H]3CCCC[C@H]3N)ncc2C(N)=O)c1`, the Potency entry was “inactive”.
On to `C[C@@]1(C(=O)Nc2ccc(F)nc2)CCCN1c1nc(Nc2cc(C3CC3)[nH]n2)c2cccn2n1`, for which the Potency was 0.0264 µM (active).
For `O=c1[nH]c(=O)n([C@H]2C[C@@H](O)[C@@H](CO)O2)cc1C(F)(F)F`, the Potency is 18.7 µM (active).
As to `COc1cc(Cl)cn2c(-c3cccc(NC4CNC4)n3)cnc12`, the Potency was 2.96 µM (active).
As for `CNC(=O)[C@H](Cc1ccccc1)NC(=O)[C@H](CC(C)C)[C@H](CSc1cccs1)C(=O)NO`, the Potency entry was “inactive”.
Take `C[C@]12CC[C@@H]3c4ccc(O)cc4CC[C@H]3[C@H]1[C@@H](O)[C@@H](O)[C@H]2O`: the Potency entry is “inactive”.
As to `O=C(Nc1ccc(OC(F)(F)F)cc1)c1sccc1NCc1ccnc2ccccc12`, the Potency result was “inactive”.
Consider `C[C@@H]1C[C@H]2[C@@H]3CCC4=CC(=O)C=C[C@]4(C)[C@@]3(F)[C@@H](O)C[C@]2(C)[C@@]1(O)C(=O)CO`, for which the Potency entry is “inactive”.
With `COc1c(C)c2c(c(O)c1CC=C(C)CCC(=O)OCCN1CCOCC1)C(=O)OC2`, the Potency is 0.59 µM (active).
With `CSc1cccc(Nc2ncc3cc(-c4c(Cl)cccc4Cl)c(=O)n(C)c3n2)c1`, the Potency was 0.372 µM (active).

The nature of the next experiment: qHTS of pediatric cancer cell lines to identify multiple opportunities for drug repurposing: Primary screen for U-2 OS cells (AID 1347096). Also: nearly all actives have a fitted effect of over 50% in size. As to conditions: U-2 OS viability, CellTiter-Glo luminescence, 48 h; series mostly up to 46 µM. The procedure, abridged: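 Viability after 48 h compound treatment at 37C, 500-1,000 cells/well, read as ATP luminescence with CellTiter-Glo. Primary screens used 11-point (MIPE, 0.78 nM-46 µM) or 8-point (NPC, 0.59 nM-46 µM) final concentrations; follow-up screens used 11-point dilutions.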
`NC(=O)c1nnn(Cc2cc(Cl)c(C(=O)c3ccc(Cl)cc3)c(Cl)c2)c1N`: the Potency entry is “inactive”.
With `CC(=O)NCCC(=O)N[C@@H](CCC(N)=O)C(=O)N[C@@H](CO)C(=O)N[C@@H](CCC(N)=O)C(=O)N[C@@H](CCC(N)=O)C(=O)N[C@H](C(=O)N[C@@H](Cc1ccccc1)C(=O)N[C@]1(C)CCCCCCC=CCCC[C@@](C)(C(=O)N[C@@H](CCC(N)=O)C(=O)N[C@@H](CC(N)=O)C(N)=O)NC(=O)[C@H](CC(C)C)NC(=O)[C@H](CC(C)C)NC(=O)[C@@H](CCCNC(=N)N)NC(=O)[C@H](Cc2c[nH]c3ccccc23)NC(=O)[C@H](CC(C)C)NC(=O)[C@H](CC(N)=O)NC1=O)[C@H](C)O`, the Potency entry was “inactive”.
As to `OCCn1cc(-c2ccc3c(c2)CCC3=NO)c(-c2ccncc2)n1`, the Potency entry is “inactive”.
Turning to `C[C@@H](O[C@H]1OCCN(Cc2n[nH]c(=O)[nH]2)[C@@H]1c1ccc(F)cc1)c1cc(C(F)(F)F)cc(C(F)(F)F)c1`, the Potency result was “inactive”.
On to `CCOC(=O)[C@H](CCc1ccccc1)N[C@@H](C)C(=O)N1CCCC1C(=O)O` (stereo not given in full), for which the Potency result was “inactive”.
Take `O=C(O)CCC=CCC[C@@H]1[C@H](N2CCCCC2)[C@@H](O)C[C@@H]1OCc1ccc(-c2ccccc2)cc1`: the Potency result is “inactive”.
As to `CC(C)(CO)[C@@H](O)C(=O)NCCC(=O)O`, the Potency result is “inactive”.
On to `C#C[C@]1(O)CC[C@H]2[C@H]3CCc4cc(OC)ccc4[C@H]3CC[C@@]21C`, for which the Potency result is “inactive”.
Consider `O=C(Nc1cccc(C(F)(F)F)c1)Nc1cc(S(=O)(=O)NC2CC2)ccc1-c1ccsc1`, for which the Potency entry was “inactive”.
In the case of `Cc1nn(Cc2ccccc2Cl)c(C)c1CN(C)CC(O)COc1ccc(Cl)cc1` (stereo not given), the Potency result is “inactive”.
As to `CC(C)(OCc1nn(Cc2ccccc2)c2ccccc12)C(=O)O`, the Potency entry is “inactive”.
For `C#CCN(C)CC1=Cc2ccccc2Oc2ccccc21`, the Potency result is “inactive”.
Turning to `Cc1cc(C(C)Nc2ccccc2)c2nc(N3CCOCC3)cc(=O)n2c1` (stereo not given), the Potency result was “inactive”.
On the same count and under the same terms, as for `OC[C@H]1O[C@@H](OCCc2ccc(O)cc2)[C@H](O)[C@@H](O)[C@H]1O`, the entry is “inactive”; as for `CCCCc1ccc(NS(=O)(=O)c2ccc(C)c(C(=O)N3CCN(c4cccc(C)c4C)CC3)c2)cc1`, “inactive”.
`COc1cc2c(cc1OC)[C@@H]1Cc3ccc(OC)c(OC)c3CN1CC2`: the Potency result was “inactive”.
For the molecule `O=S(=O)(O)c1ccc2cc(N=Nc3cc(S(=O)(=O)O)c4cccnc4c3O)ccc2c1`, the Potency entry was “inactive”.
For the molecule `CN(C)c1ccc(-c2nc3ncc(Cl)c(N4CCN(CC(=O)Nc5nccs5)CC4)c3[nH]2)cc1`, the Potency entry was “inactive”.
The same measure, in the same setting: as for `CC1CCN(c2cc(N3CCN(C)CC3)ccc2NC(=O)c2cc(C#N)c[nH]2)CC1`, the entry is “inactive”; as for `Cc1ccc(NC(=O)Nc2cc(C(F)(F)F)ccc2F)cc1Nc1ccc2c(c1)NC(=O)C2=Cc1ccc[nH]1`, 23.5 µM (active).
Turning to `CC[C@H](C=C[C@@H](C)[C@H]1CC[C@H]2[C@@H]3CC=C4C[C@@H](O)CC[C@]4(C)[C@@H]3CC[C@]12C)C(C)C`, the Potency entry is “inactive”.
As to `C[C@@]1(C(=O)Nc2ccc(F)nc2)CCCN1c1nc(Nc2cc(C3CC3)[nH]n2)c2cccn2n1`, the Potency result is “inactive”.
Regarding `O=c1[nH]c(=O)n([C@H]2C[C@@H](O)[C@@H](CO)O2)cc1C(F)(F)F`, the Potency entry was “inactive”.
The same measure, in the same setting: the value for `CNC(=O)[C@H](Cc1ccccc1)NC(=O)[C@H](CC(C)C)[C@H](CSc1cccs1)C(=O)NO` was “inactive”; that for `C[C@]12CC[C@@H]3c4ccc(O)cc4CC[C@H]3[C@H]1[C@@H](O)[C@@H](O)[C@H]2O` was “inactive”; that for `Cc1cc(-c2ncc(CC(=O)Nc3ccc(-c4cnccn4)cn3)cc2C)ccn1` was “inactive”.
As to `O=C(Nc1ccc(OC(F)(F)F)cc1)c1sccc1NCc1ccnc2ccccc12`, the Potency entry is “inactive”.
Still for that read-out and setting: as for `O=C1Nc2ccc(I)cc2C1=Cc1cc(Br)c(O)c(Br)c1`, the entry is “inactive”.
In the case of `C[C@@H]1C[C@H]2[C@@H]3CCC4=CC(=O)C=C[C@]4(C)[C@@]3(F)[C@@H](O)C[C@]2(C)[C@@]1(O)C(=O)CO`, the Potency result is “inactive”.
